Our source for the log2 fold change values is the supplement of paper PMC10849652.

Targets with a hit are over-represented here; the source holds about 8,800 in all. About 0.5% of all pairs of compound and target were hits. A number with no mark means an inactive call.

What all share (assay): log2 fold change, soluble protein after heating vs DMSO (PISA); higher = thermal stabilisation; K562 lysate, 10 uM; active = over 0.2 and 3.5 SD of the protein, either way, in both replicates (recomputed)
Compound in test [1]: NCC(=O)Nc1ccc(-n2nc(C(F)(F)F)cc2-c2ccc3c(ccc4ccccc43)c2)cc1
In a few lines:
(§1)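 Following dounce homogenisation of K562 pellets in PBS pH 7.4 with 1 mM MgCl2, crude extract at 1 mg/mL protein was incubated for 30 min with 10 μM compound. Aliquots were then heated for 3 min over 48°C-58°C and pooled, NP-40 was added to 0.5% at 4°C, and soluble protein was recovered as the supernatant at 21,000xg for 90 min. Channel-sum-equalised TMTpro 16plex LC-MS/MS quantified this protein. Each value, from duplicates, is a log-two fold change in thermal stability relative to solvent controls.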

Compound in another test: O=C(CCCCCCC(=O)Nc1ccccc1)NO [vorinostat]
Put shortly: as §1

Compound in the next test: O=C(O)c1ccc2c(c1)nc(Nc1cccc(Cl)c1)c1ccncc12 [silmitasertib]
Put shortly: as §1

Compound in test [2]: O=C1NC(=O)C(c2cnc3ccccn23)=C1c1cn2c3c(cc(F)cc13)CN(C(=O)N1CCCCC1)CC2
In a few lines:
as §1

Compound in a further test: c1cn2cc(-c3ccc4cn[nH]c4c3)nc(Nc3ccc(N4CCOCC4)cc3)c2n1 [entospletinib]
Put shortly:
as §1

UniProt Q9NZ43, sequence (Q9NZ43 whole entry, looked up): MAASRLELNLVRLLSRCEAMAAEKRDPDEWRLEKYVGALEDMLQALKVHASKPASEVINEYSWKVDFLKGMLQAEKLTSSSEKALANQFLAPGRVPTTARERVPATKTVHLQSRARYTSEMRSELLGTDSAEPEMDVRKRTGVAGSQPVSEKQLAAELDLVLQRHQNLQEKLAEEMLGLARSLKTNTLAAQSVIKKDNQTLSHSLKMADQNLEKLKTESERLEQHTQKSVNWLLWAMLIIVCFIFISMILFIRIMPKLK
UniProt P07947, sequence (P07947 whole entry, looked up): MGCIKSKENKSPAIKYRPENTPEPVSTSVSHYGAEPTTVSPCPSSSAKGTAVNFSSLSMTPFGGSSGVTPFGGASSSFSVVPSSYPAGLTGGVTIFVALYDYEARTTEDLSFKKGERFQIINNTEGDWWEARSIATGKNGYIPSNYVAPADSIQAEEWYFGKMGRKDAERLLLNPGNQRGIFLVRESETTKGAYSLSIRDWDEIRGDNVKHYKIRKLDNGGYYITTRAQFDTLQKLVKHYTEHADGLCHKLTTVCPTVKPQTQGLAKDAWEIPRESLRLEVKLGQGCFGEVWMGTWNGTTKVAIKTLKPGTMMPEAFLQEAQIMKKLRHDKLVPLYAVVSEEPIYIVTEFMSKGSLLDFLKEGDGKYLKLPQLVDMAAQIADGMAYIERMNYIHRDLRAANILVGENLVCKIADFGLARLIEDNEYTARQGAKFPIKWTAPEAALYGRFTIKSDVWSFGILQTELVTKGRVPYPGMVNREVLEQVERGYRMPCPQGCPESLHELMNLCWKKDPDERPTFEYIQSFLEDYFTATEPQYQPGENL
UniProt Q96TA2, sequence (Q96TA2 whole entry, looked up): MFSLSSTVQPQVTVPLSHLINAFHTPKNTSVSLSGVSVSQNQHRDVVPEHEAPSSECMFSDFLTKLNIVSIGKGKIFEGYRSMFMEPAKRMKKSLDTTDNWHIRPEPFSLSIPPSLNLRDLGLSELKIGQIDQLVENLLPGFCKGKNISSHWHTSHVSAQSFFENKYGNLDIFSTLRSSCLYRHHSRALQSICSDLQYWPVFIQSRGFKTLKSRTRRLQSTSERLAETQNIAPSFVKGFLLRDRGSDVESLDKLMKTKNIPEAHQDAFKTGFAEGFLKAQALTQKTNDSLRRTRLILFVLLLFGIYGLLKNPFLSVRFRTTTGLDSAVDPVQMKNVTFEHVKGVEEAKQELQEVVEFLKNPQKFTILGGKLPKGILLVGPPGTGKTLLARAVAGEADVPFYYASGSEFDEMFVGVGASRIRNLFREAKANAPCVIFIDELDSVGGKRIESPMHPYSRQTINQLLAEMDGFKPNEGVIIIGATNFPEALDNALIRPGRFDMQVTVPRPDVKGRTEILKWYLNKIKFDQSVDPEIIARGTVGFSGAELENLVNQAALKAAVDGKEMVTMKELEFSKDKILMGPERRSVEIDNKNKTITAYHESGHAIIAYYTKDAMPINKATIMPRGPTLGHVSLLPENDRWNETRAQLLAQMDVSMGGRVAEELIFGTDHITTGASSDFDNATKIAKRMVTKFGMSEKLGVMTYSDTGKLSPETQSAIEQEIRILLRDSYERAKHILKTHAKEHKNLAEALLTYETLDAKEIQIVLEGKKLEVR
UniProt Q9UNX4, sequence (Q9UNX4 whole entry, looked up): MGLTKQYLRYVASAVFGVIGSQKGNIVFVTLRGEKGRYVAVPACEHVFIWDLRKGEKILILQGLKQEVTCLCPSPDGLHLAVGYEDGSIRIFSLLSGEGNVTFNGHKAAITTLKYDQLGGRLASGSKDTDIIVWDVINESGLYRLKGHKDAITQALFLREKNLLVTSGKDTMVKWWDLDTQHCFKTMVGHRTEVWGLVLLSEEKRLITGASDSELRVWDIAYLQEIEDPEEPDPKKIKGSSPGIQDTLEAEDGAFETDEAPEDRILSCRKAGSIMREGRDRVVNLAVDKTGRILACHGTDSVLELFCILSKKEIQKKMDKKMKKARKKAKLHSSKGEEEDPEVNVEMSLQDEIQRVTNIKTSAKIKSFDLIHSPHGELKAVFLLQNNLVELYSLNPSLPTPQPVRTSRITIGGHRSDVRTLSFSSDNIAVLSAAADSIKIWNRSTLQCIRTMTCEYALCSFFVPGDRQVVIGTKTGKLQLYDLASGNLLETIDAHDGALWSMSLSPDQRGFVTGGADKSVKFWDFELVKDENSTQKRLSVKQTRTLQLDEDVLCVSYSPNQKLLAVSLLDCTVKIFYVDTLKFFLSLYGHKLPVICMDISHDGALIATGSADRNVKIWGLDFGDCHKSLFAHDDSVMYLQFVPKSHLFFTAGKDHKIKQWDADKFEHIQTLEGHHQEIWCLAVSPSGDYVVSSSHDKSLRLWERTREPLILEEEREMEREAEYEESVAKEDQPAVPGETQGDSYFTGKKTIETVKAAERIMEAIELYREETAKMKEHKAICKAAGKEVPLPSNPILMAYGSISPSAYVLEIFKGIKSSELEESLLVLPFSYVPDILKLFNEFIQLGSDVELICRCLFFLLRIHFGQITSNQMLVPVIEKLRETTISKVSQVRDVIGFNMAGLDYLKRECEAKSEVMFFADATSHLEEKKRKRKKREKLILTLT
UniProt O75717, sequence (O75717 whole entry, looked up): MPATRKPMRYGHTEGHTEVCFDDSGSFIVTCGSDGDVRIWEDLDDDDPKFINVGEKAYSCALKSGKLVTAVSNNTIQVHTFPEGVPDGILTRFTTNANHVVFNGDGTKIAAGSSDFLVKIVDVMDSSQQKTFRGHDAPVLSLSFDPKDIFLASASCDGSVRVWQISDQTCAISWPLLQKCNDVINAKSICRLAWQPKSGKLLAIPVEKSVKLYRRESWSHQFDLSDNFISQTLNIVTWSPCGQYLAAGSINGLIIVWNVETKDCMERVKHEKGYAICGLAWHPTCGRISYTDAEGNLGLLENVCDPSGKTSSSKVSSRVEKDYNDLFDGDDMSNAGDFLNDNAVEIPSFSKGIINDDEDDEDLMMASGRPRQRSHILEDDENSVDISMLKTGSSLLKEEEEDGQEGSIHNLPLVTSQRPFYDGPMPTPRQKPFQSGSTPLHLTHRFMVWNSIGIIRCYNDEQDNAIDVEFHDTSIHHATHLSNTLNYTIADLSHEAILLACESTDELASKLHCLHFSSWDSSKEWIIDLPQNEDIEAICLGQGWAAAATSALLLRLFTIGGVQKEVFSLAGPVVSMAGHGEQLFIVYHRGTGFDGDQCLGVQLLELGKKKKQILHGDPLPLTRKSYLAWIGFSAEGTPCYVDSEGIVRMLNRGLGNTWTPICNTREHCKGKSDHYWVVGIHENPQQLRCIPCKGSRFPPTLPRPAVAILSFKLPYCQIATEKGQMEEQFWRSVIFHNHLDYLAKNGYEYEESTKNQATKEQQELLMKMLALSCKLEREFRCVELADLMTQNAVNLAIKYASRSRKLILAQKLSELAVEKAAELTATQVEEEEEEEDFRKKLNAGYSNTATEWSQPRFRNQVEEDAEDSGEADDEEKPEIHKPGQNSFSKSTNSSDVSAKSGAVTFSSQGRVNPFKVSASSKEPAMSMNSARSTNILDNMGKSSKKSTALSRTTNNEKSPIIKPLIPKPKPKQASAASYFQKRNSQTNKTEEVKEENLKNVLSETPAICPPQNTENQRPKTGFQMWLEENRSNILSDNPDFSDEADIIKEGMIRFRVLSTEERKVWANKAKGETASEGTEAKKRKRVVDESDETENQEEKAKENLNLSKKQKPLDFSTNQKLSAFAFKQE
UniProt Q96S55, sequence (Q96S55 whole entry, looked up): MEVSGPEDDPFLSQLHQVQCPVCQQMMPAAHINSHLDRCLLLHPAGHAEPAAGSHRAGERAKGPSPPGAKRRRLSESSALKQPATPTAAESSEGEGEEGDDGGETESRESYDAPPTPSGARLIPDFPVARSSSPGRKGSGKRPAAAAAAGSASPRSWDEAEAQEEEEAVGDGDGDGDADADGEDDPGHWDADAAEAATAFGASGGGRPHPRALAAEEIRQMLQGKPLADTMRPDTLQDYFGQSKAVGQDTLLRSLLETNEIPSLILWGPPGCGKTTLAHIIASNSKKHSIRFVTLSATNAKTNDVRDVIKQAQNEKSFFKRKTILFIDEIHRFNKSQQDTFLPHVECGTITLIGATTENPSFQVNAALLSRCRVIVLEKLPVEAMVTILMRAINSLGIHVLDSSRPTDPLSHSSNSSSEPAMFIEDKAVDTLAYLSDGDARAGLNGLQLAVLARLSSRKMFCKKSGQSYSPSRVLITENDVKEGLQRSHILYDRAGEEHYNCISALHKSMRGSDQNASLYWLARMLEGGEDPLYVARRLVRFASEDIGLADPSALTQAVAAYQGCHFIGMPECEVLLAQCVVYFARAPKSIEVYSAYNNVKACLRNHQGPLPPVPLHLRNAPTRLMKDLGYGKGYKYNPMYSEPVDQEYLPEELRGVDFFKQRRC
UniProt Q9UBK9, sequence (Q9UBK9 whole entry, looked up): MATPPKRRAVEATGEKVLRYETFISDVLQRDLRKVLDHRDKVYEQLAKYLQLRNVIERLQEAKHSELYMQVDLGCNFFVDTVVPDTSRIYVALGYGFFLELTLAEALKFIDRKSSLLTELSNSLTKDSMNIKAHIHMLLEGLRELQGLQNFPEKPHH
UniProt Q6PHR2, sequence (Q6PHR2 whole entry, looked up): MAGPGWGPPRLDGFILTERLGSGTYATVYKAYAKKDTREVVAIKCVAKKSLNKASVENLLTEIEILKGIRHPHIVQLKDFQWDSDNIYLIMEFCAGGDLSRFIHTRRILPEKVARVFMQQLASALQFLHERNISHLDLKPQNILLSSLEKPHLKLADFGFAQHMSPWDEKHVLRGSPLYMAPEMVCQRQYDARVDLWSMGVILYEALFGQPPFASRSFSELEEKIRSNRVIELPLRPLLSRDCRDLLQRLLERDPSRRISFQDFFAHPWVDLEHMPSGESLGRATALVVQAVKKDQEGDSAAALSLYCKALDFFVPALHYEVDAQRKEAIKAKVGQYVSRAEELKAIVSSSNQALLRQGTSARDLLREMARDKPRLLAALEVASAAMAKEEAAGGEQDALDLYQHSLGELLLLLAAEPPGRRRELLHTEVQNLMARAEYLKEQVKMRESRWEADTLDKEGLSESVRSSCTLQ

ULK3 isoform 4 (UniProt Q6PHR2): the log2 fold change in test [1] was -0.102; with vorinostat it was -0.05; in the test with silmitasertib, 0.242; in test [2] it was 0.046; with entospletinib it was 0.273.

For VPS39 (UniProt Q96JC1), the log2 fold change in test [1] is 0.009; with vorinostat, -0.194; in the test with silmitasertib, 0.01; in test [2], -0.005; with entospletinib it was 0.013.

Consider VAC14 (UniProt Q08AM6), for which the log2 fold change in test [1] is -0.02; with vorinostat it was -0.229 (active); in the test with silmitasertib, 0.041; in test [2], 0.005; with entospletinib, -0.008.

In the case of WRNIP1 (UniProt Q96S55), the log2 fold change was -0.011 in test [1]; -0.521 (active) with vorinostat; 0 with silmitasertib; -0.046 in test [2]; -0.02 in the test with entospletinib.

For the target VPS33A (UniProt Q96AX1), the log2 fold change in test [1] is 0.011; with vorinostat, -0.222 (active); with silmitasertib, 0.025; in test [2], 0.007; in the test with entospletinib, -0.018.

For the target XPO5 (UniProt Q9HAV4), the log2 fold change in test [1] is 0; in the test with vorinostat it was -0.574 (active); with silmitasertib, 0.035; in test [2], 0.011; with entospletinib, 0.015.

Regarding WDR3 (UniProt Q9UNX4), the log2 fold change in test [1] was -0.031; in the test with vorinostat, -0.255 (active); in the test with silmitasertib it was 0.044; in test [2], 0.01; with entospletinib it was -0.001.

As for USE1 (UniProt Q9NZ43), the log2 fold change in test [1] was -0.113; in the test with vorinostat, -0.029; in the test with silmitasertib it was 0.028; in test [2] it was 0.053; with entospletinib, -0.036.

As for UPF3B (UniProt Q9BZI7), the log2 fold change in test [1] was 0.022; with vorinostat, 0.075; in the test with silmitasertib, -0.02; in test [2], -0.043; with entospletinib, -0.049.

As for YES1 (UniProt P07947), the log2 fold change was 0.09 in test [1]; -0.067 with vorinostat; -0.187 in the test with silmitasertib; -0.054 in test [2]; 0.038 with entospletinib.

Turning to UXT isoform 2 (UniProt Q9UBK9), the log2 fold change in test [1] was -0.003; with vorinostat, 0.037; with silmitasertib, -0.039; in test [2], -0.025; with entospletinib, 0.02.

As to WDHD1 (UniProt O75717), the log2 fold change is -0.011 in test [1]; -0.259 (active) with vorinostat; 0.02 with silmitasertib; -0.018 in test [2]; 0.016 in the test with entospletinib.

Turning to WDR24 (UniProt Q96S15), the log2 fold change in test [1] is 0.041; with vorinostat it was -0.202; in the test with silmitasertib, 0.134; in test [2], 0.032; in the test with entospletinib it was 0.022.

As to YME1L1 (UniProt Q96TA2), the log2 fold change in test [1] is -0.001; in the test with vorinostat it was 0.04; with silmitasertib, 0.007; in test [2] it was -0.008; with entospletinib, 0.02.

For the target VPS13C (UniProt Q709C8), the log2 fold change in test [1] was 0.005; in the test with vorinostat, 0.062; with silmitasertib it was -0.033; in test [2], 0.027; with entospletinib it was -0.051.

On to ZMYM4 (UniProt Q5VZL5), for which the log2 fold change in test [1] is 0.05; with vorinostat, -0.383 (active); in the test with silmitasertib, -0.016; in test [2], 0.009; in the test with entospletinib, -0.013.

As for ZC3H11A (UniProt O75152), the log2 fold change is 0.123 in test [1]; -0.375 (active) with vorinostat; -0.026 with silmitasertib; 0.062 in test [2]; -0.009 with entospletinib.

For the target UNC13D (UniProt Q70J99), the log2 fold change in test [1] is 0.022; with vorinostat, -0.211 (active); with silmitasertib, 0.002; in test [2], -0.006; with entospletinib, 0.026.

In the case of VAV3 isoform 4 (UniProt Q9UKW4), the log2 fold change in test [1] was 0.128; in the test with vorinostat, -0.358; with silmitasertib, 0.148; in test [2], -0.115; in the test with entospletinib, 0.295.

Consider WEE1 (UniProt P30291), for which the log2 fold change was 0.023 in test [1]; -0.52 (active) with vorinostat; 0.107 in the test with silmitasertib; -0.03 in test [2]; -0.007 with entospletinib.

ZNF644 (UniProt Q9H582): the log2 fold change was -0.007 in test [1]; 0.222 with vorinostat; -0.092 in the test with silmitasertib; 0.016 in test [2]; -0.022 with entospletinib.

Consider ZNHIT6 (UniProt Q9NWK9), for which the log2 fold change in test [1] is 0.001; with vorinostat, -0.218 (active); with silmitasertib, -0.041; in test [2], 0.002; in the test with entospletinib it was -0.062.

For WIPI2 (UniProt Q9Y4P8), the log2 fold change in test [1] is -0.036; with vorinostat, -0.303 (active); in the test with silmitasertib, 0.033; in test [2], -0.005; in the test with entospletinib, -0.008.

In the case of ZFPM1 (UniProt Q8IX07), the log2 fold change in test [1] is -0.009; in the test with vorinostat it was -0.251 (active); in the test with silmitasertib, 0; in test [2] it was -0.03; with entospletinib it was -0.021.

Turning to USP9X (UniProt Q93008), the log2 fold change in test [1] is 0.011; in the test with vorinostat, -0.466 (active); with silmitasertib, 0.028; in test [2], -0.012; in the test with entospletinib, 0.
